ChEMBL document CHEMBL5724796, “Tm Shift (DSF) assay results for EUbOPEN Chemogenomics Library” (2024)
Residues, ends and D or L forms follow the SMILES beside them. *: point of attachment. Cbz = O=C(OCc1ccccc1)*; CH2F = FC*

How the values were obtained:
Conditions in all cases: Compound concentration 20.0 uM
[1] = molecular target: Tyrosine-protein kinase ABL1 (Homo sapiens) (UniProt P00519)
[2] = molecular target: Bromodomain-containing protein 4 (Homo sapiens) (UniProt O60885)
[3] = molecular target: Cyclin-dependent kinase 2 (Homo sapiens) (UniProt P24941)
[4] = molecular target: Casein kinase I isoform delta (Homo sapiens) (UniProt P48730)
[5] = molecular target: Glycogen synthase kinase-3 beta (Homo sapiens) (UniProt P49841)
[6] = molecular target: Mitogen-activated protein kinase 1 (Homo sapiens) (UniProt P28482)
[7] = molecular target: T1, Aurora kinase A (Homo sapiens) (UniProt O14965)
T1 sequence (whole entry): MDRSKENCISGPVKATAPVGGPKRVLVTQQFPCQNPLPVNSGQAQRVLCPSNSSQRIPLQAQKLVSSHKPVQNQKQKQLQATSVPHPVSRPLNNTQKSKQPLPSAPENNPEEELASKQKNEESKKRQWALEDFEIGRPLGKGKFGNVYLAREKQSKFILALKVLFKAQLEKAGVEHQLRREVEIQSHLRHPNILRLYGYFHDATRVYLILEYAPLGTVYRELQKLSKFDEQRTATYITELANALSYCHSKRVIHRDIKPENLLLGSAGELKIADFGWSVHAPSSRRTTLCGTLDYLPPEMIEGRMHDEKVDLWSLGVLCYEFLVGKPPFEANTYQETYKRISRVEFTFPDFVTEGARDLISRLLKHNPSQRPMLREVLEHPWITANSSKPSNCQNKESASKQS

[8] = molecular target: T2, Transcription intermediary factor 1-alpha (Homo sapiens) (UniProt O15164)
T2 sequence (whole entry): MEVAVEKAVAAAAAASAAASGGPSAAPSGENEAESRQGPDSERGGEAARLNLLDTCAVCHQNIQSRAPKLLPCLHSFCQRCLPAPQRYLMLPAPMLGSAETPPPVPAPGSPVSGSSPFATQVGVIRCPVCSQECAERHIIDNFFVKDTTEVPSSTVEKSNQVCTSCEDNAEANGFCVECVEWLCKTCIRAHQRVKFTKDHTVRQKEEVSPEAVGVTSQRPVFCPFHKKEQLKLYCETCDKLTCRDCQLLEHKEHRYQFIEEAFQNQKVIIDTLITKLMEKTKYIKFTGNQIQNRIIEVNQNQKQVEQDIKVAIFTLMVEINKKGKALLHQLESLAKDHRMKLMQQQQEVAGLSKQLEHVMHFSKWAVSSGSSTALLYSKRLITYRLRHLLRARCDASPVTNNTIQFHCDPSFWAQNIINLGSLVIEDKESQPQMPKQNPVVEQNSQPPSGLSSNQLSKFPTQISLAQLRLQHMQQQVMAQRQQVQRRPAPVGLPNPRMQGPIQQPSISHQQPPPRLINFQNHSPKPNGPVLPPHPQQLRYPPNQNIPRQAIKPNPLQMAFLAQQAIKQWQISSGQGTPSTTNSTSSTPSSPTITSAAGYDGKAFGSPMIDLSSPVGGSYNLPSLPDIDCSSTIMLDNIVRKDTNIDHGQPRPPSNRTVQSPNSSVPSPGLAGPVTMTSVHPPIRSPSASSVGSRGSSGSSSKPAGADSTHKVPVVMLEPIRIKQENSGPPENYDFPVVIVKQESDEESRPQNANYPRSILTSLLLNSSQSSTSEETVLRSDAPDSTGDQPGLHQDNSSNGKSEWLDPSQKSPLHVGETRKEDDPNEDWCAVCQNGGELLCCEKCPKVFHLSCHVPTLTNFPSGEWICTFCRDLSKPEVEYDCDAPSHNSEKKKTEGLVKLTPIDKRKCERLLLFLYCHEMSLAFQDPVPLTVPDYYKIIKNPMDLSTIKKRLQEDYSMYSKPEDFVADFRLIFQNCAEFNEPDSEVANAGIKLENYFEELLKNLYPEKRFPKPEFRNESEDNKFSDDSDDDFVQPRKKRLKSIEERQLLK

Glycogen synthase kinase-3 beta (Homo sapiens), sequence (P49841 whole entry, looked up): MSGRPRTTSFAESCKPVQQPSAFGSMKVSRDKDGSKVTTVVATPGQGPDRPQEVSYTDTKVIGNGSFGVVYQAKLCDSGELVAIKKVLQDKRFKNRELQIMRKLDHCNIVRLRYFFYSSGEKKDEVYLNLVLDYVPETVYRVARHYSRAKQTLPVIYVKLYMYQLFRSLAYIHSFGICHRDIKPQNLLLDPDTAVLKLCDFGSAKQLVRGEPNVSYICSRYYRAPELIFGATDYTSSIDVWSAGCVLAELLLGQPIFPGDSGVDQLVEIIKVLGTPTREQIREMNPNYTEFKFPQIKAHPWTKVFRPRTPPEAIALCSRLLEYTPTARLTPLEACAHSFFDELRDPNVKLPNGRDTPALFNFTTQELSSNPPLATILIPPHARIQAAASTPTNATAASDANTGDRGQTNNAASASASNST
Mitogen-activated protein kinase 1 (Homo sapiens), sequence (P28482 whole entry): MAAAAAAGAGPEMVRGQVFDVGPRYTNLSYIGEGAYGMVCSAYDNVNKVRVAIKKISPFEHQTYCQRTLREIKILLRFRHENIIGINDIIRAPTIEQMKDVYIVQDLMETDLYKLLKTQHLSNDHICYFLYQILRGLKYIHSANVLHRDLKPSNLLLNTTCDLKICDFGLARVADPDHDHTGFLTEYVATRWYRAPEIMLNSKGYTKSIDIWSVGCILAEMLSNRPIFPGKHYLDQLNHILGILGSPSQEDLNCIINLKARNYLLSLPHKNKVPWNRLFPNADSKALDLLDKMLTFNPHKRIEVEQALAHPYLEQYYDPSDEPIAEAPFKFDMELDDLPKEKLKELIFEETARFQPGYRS
Tyrosine-protein kinase ABL1 (Homo sapiens), sequence (P00519 whole entry): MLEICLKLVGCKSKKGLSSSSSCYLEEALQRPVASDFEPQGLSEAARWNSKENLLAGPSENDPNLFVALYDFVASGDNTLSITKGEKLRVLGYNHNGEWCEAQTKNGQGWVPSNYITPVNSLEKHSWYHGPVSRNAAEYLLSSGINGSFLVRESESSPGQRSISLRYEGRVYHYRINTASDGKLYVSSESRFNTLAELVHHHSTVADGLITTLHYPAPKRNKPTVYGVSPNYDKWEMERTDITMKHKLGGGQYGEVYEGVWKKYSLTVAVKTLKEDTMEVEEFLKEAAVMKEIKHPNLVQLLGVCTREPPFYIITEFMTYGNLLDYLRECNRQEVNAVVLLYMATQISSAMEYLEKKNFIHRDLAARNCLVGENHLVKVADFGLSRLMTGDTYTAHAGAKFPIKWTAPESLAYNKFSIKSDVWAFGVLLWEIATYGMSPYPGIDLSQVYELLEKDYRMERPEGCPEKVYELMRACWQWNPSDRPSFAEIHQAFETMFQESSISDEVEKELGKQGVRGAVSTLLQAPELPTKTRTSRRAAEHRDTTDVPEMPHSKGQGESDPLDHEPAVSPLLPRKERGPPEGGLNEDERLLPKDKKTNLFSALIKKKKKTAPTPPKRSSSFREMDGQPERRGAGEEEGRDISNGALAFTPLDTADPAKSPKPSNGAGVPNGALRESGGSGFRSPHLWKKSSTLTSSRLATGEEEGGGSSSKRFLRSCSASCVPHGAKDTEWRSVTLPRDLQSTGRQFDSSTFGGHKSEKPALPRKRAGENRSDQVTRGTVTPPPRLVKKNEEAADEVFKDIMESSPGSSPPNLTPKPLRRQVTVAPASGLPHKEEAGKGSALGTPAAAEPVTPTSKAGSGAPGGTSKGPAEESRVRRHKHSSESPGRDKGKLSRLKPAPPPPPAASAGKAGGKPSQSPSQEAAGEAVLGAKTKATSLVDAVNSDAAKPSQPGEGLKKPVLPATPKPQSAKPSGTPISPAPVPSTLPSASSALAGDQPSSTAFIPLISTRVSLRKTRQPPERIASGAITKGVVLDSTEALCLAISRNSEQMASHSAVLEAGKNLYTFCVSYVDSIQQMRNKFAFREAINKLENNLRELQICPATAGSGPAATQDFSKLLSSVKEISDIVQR
Casein kinase I isoform delta (Homo sapiens), sequence (P48730 whole entry, looked up, canonical isoform): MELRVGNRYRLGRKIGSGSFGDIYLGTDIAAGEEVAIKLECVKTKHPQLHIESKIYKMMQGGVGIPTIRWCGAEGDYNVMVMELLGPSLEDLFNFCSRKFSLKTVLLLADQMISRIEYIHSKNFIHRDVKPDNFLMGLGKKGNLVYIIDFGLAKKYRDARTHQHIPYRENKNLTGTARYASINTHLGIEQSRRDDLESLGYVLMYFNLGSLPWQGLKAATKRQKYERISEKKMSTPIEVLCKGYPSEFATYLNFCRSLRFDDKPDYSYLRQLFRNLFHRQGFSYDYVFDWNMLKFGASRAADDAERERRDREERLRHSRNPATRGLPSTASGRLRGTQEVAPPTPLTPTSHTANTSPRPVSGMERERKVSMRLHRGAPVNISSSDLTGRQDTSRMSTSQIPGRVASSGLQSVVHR

SMILES	ΔTm [1] [°C]	ΔTm [2] [°C]	ΔTm [3] [°C]	ΔTm [4] [°C]	ΔTm [5] [°C]	ΔTm [6] [°C]	ΔTm [7] [°C]	ΔTm [8] [°C]
C[C@H](c1nc2c(cnn2C2CCOCC2)c(=O)[nH]1)N1CC(Oc2ccccc2)C1	0.76	-2.52	0.6	-0.29	3.31	0.49	-1.78	0.73
CCCOc1ccc(CCc2nc3cc(-c4c(C)noc4C)ccc3n2CCN2CCOCC2)cc1	0.14	0.27	-1.68	0.28	1.16	0.33	-1.97	-1.29
COC(=O)[C@H]1[C@H]2C[C@@H]3c4[nH]c5cc(OC)ccc5c4CCN3C[C@H]2C[C@@H](OC(=O)c2cc(OC)c(OC)c(OC)c2)[C@@H]1OC	0.21	-0.12	0.11	-0.26	-0.54	0.12	-0.63	-0.4
Cn1cc(C(=O)Nc2ccc([C@@H]3C[C@H]3NCC3CC3)cc2)cn1	0.52	-3.07	0.01	-0.16	-0.77	0.06	-2.24	0.47
CC(C)c1cc(C(=O)N2Cc3ccc(CN4CCN(C)CC4)cc3C2)c(O)cc1O	1.01	-1.29	0.67	0.22	-0.43	-0.06	-0.12	-0.61
N[C@](CCCCB(O)O)(CCN1CCCCC1)C(=O)O	0.12	2.02	1.3	-0.19	-0.19	0.26	-1.26	0.59
Cn1c(OC[C@H]2CC[C@H](C(F)(F)F)CC2)nn2c(C3CCOCC3)ncc2c1=O	0.42	-3.44	-0.19	-0.45	0.18	0.06	-2.37	-1.13
CNC[C@@H](O)COc1ccc(Cl)c(-c2nc(-c3c(C)noc3C)c(C)c(N3CC4(CCN(C(=O)OC)CC4)C3)n2)c1	0.37	-2.53	0.32	0.05	-0.26	-2.08	0.12	0.65
CC1(C)c2cccc(C(=O)NO)c2CN1c1cnc(C(F)(F)F)cn1	0.41	-2.93	-2.1	0.64	0	0	-2.98	-1.07
CC(=O)C(=Cc1cc(O)c(O)c([N+](=O)[O-])c1)C(C)=O	0.06	0.74	0.04	-0.82	-0.72	0.27	0.07	0.21
Cc1cc(C)c(CNC(=O)c2cc(Cl)c3c(c2C)O[C@@](C)([C@H]2CC[C@H](N(C)C)CC2)O3)c(=O)[nH]1	0.37	-1.88	0.46	0.43	-0.76	0.07	-0.52	-2.02
CNc1nccc(CN([C@H]2CC[C@H](N)CC2)S(=O)(=O)c2ccc(S(=O)(=O)N(Cc3ccc(Cl)cc3)C3CCCC3)cc2)n1	-0.6	-2	-0.02	-0.71	-0.62	-3.03	-2.32	0.19
N#C[C@@H]1CCCN1C(=O)CNC(=O)c1ccnc2ccc(OCCCN3CCN(C(=O)CN4CCN(CC(=O)O)CCN(CC(=O)O)CCN(CC(=O)O)CC4)CC3)cc12	0.75	-2.94	0.18	-0.3	-0.21	0.66	-2.4	0.33
O=C(CCCCCCNC(=O)c1cnc(N(c2ccccc2)c2ccccc2Cl)nc1)NO	0.43	-2.47	0.09	0.15	-0.06	-0.04	-0.63	-0.75
COc1cc(Nc2ncc(F)c(Nc3ccc4c(n3)N(COP(=O)(O)O)C(=O)C(C)(C)O4)n2)cc(OC)c1OC	2.78	0.11	5.51	0.24	-0.66	-0.75	13.3	-1.96
CN1Cc2c(Cl)cc(Cl)cc2[C@H](c2cccc(S(=O)(=O)NCCOCCOCCNC(=O)NCCCCNC(=O)NCCOCCOCCNS(=O)(=O)c3cccc([C@@H]4CN(C)Cc5c(Cl)cc(Cl)cc54)c3)c2)C1	-0.4	-2.19	-0.62	-0.55	-1.54	0	-2.14	-0.19

SMILES	ΔTm [1] [°C]	ΔTm [2] [°C]	ΔTm [3] [°C]	ΔTm [4] [°C]	ΔTm [5] [°C]	ΔTm [6] [°C]	ΔTm [7] [°C]	ΔTm [8] [°C]
CC(C)(O)c1ccc(N2Cc3c(ccnc3-c3ccc(F)cc3OCC(F)(F)F)C2=O)cc1	1.61	-2.56	-1.07	0.07	0.38	-10.3	1.43	-1.06
O=C(NC(Cc1ccccc1)C(=O)NC(Cc1ccccc1)C(=O)CF)OCc1ccccc1 (stereo not drawn) (Cbz-Phe-Phe-CH2F; configuration not given here)	0.45	-0.83	0.11	-0.3	0.04	0.22	-2.32	1.22
CCC(=O)N1CCOc2c(cc(-c3cc(OC)cc(OC)c3)cc2C(=O)N[C@H]2CCCN(C)C2)C1	0.72	-0.15	0.57	0.5	-1.27	0.1	0.01	-2.74
N#Cc1ccc(Nc2cnccc2SCc2ccccc2C(=O)O)c2ccccc12	0.28	1.65	0.57	-0.12	0	0.32	-0.47	1.31
C[C@H](Nc1cc(Cl)nc2c1cnn2[C@@H]1O[C@H](COP(=O)(O)CP(=O)(O)O)[C@@H](O)[C@H]1O)c1ccccc1F	1.24	-1.43	-0.1	0.27	1	-0.38	1.74	-0.82
CS(=O)(=O)c1ccc(Oc2cc(F)cc(C#N)c2)c2c1[C@H](O)[C@H](F)[C@@H]2F	0.05	2.78	0.17	-0.33	-0.61	0.64	-2.09	1.99
NC(=O)c1cnc(N[C@@H]2CCCC[C@@H]2N)nc1Nc1cccc(-n2nccn2)c1	3.49	-1.09	5.92	6.3	5.98	4.33	2.17	0.1
CC(=O)N1CCN([C@H]2CCC[C@@H](NC(=O)c3cc4c(F)ccc(C)c4[nH]3)C2)CC1	0.05	-1.42	0.08	0.26	-1.37	0.01	-0.09	-1.38
Cc1nn(CC(F)(F)F)cc1Nc1ncc(Br)c(NCc2ccc(S(N)(=O)=O)cc2)n1	2.53	-2.79	0.52	0.99	-0.15	2.84	6.65	1.38
OC[C@H]1O[C@@H](c2ccc(Cl)c(Cc3ccc(O[C@H]4CCOC4)cc3)c2)[C@H](O)[C@@H](O)[C@@H]1O	0.58	-2.67	-0.08	-0.33	-0.36	0.5	-1.72	-0.73
CC(=O)N[C@@H](Cc1ccc(O)cc1)C(=O)N[C@H](C(=O)N[C@@H](C)C(=O)N[C@@H](CC(=O)O)C(=O)COC(=O)c1c(C)cccc1C)C(C)C	0.26	-2.81	0.14	0.17	-0.23	-0.06	-0.54	-0.84
O=C(c1cc(Cc2n[nH]c(=O)c3ccccc23)ccc1F)N1CC(CNC2CC2)C1	0.54	-1.65	0.08	-0.14	-0.61	0.06	-2.47	0.44
CC(C)c1cnc(CSc2cnc(NC(=O)C3CCNCC3)s2)o1	0.26	-1.43	6.28	1.43	7.03	-0.12	3.08	-0.84
CC1=NN(c2ccc(C(=O)O)cc2)C(=O)/C1=C/c1ccc(-c2cc(C)c(C)cc2[N+](=O)[O-])o1	3.73	-0.48	0.29	0.15	0.03	0.41	-0.94	-1.19
O=C(NCCCCCCCCNC(=O)C(Cl)Cl)C(Cl)Cl	0.05	-2.38	-0.1	-0.18	-1.79	-0.02	-1.73	1.02
